Data from PubChem BioAssay (EPA / NIEHS).
Values joined by “and” are separate entries in the source; they are usually repeats but may differ in a detail not shown here. Identical values can stand only once. The source holds several records for some structures; these can differ, active in one and inactive in another. Active and inactive are the calls of the source. How the source made its calls: active means hit-call score of the fitted dose curve at least 0.9, where 1 is the maximum; inactive means score below 0.9.

Key:
[1] = read-out: Interleukin-1 alpha (IL1a), IL1A (gene 3552); experiment: BSK_KF3CT_IL1a: BioMAP Diversity Plus: KF3CT Assay for Interleukin-1 alpha (IL1a) Biomarker Activity (AID 2283070); conditions: primary human keratinocytes with fibroblasts; actives raise or lower the signal
In short: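 Human keratinocyte plus foreskin fibroblast primary co-culture, sampled 24 h after chemical dosing. IL-1a measured by ELISA; responses fitted bidirectionally against DMSO baseline (negative control), so gain or loss of signal both count.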

[2] = read-out: TIMP metallopeptidase inhibitor 2 (TIMP2), TIMP2 (gene 7077); experiment: BSK_KF3CT_TIMP2: BioMAP Diversity Plus: KF3CT Assay for TIMP metallopeptidase inhibitor 2 (TIMP2) Biomarker Activity (AID 2283071); conditions: primary human keratinocytes with fibroblasts; actives raise or lower the signal
In short: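 Human primary keratinocyte/foreskin fibroblast co-culture dosed with chemical and sampled at 24 h. TIMP-2 levels quantified by ELISA; bidirectional fitting against DMSO negative control as baseline.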

[3] = read-out: Transforming growth factor beta 1 (TGFb1), TGFB1 (gene 7040); experiment: BSK_KF3CT_TGFb1: BioMAP Diversity Plus: KF3CT Assay for Transforming growth factor beta 1 (TGFb1) Biomarker Activity (AID 2283072); conditions: primary human keratinocytes with fibroblasts; actives raise or lower the signal
In short: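 Human keratinocyte plus foreskin fibroblast primary co-culture, dosed with chemical for 24 h. TGF-b1 quantified by ELISA. Activity fitted bidirectionally against DMSO negative control as baseline.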

[4] = read-out: C-C motif chemokine 2 (Homo sapiens) (UniProt P13500); experiment: BSK_KF3CT_MCP1: BioMAP Diversity Plus: KF3CT Assay for Monocyte Chemoattractant Protein 1 (MCP1/CCL2) Biomarker Activity (AID 2283073); conditions: primary human keratinocytes with fibroblasts; actives raise or lower the signal
In short: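 Keratinocytes and foreskin fibroblasts were co-cultured, dosed with chemical, and sampled 24 h later. MCP-1 was quantified by ELISA, and the endpoint was analyzed with bidirectional fitting using DMSO as negative control.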

[5] = read-out: Matrix Metallopeptidase 9 (MMP9), MMP9 (gene 4318); experiment: BSK_KF3CT_MMP9: BioMAP Diversity Plus: KF3CT Assay for Matrix Metallopeptidase 9 (MMP9) Biomarker Activity (AID 2283074); conditions: primary human keratinocytes with fibroblasts; actives raise or lower the signal;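 on AC50: MMP9 protein level quantified by ELISA in the co-culture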
In short: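 Keratinocyte plus foreskin fibroblast human primary skin co-culture was dosed with chemical and MMP-9 was quantified by ELISA 24 h later. Bidirectional curve fitting used DMSO as negative control and activity baseline.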

[6] = read-out: urokinase plasminogen activator (uPA), PLAU (gene 5328); experiment: BSK_KF3CT_uPA: BioMAP Diversity Plus: KF3CT Assay for urokinase plasminogen activator (uPA) Biomarker Activity (AID 2283075); conditions: primary human keratinocytes with fibroblasts; actives raise or lower the signal
In short: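 Human keratinocyte plus foreskin fibroblast primary co-culture exposed to chemical for 24 h. uPA levels were quantified by ELISA, and activity was fitted bidirectionally against a DMSO negative-control baseline.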

[7] = read-out: CD40, CD40 (gene 958); experiment: BSK_LPS_CD40: BioMAP Diversity Plus: LPS Assay for CD40 Biomarker Activity (AID 2283076); conditions: primary human HUVEC with PBMC; actives raise or lower the signal
In short: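 CD40 signal, measured by ELISA, is fitted in both directions relative to DMSO vehicle. The system is an LPS-driven human vascular primary co-culture of endothelial cells and PBMC, sampled 24 h after compound addition.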

[8] = read-out: Interleukin-8 (IL8), CXCL8 (gene 3576); experiment: BSK_LPS_IL8: BioMAP Diversity Plus: LPS Assay for Interleukin-8 (IL8) Biomarker Activity (AID 2283078); conditions: primary human HUVEC with PBMC; actives raise or lower the signal
In short: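 Endothelial cells and PBMC from human donors are co-cultured, treated with chemicals and LPS, then assayed for IL-8 by ELISA after 24 h. Parallel SRB staining (0.1% SRB after 10% TCA fixation, 560 nm) flags cytotoxicity.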

[9] = BSK_LPS_SRB: Viability Assessment in the BioMAP Diversity Plus: LPS Assay (AID 2283079); conditions: primary human HUVEC with PBMC;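 further: total protein by sulforhodamine B absorbance as a cytotoxicity measure; measured one day after compound addition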
In short: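 Overt cytotoxicity was gauged by sulforhodamine B total-protein staining in a primary human vascular endothelial and mononuclear cell co-culture 24 h post-dosing. Activity was fitted in both directions relative to DMSO.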

[10] = read-out: E-selectin (Homo sapiens) (UniProt P16581); experiment: BSK_LPS_Eselectin: BioMAP Diversity Plus: LPS Assay for Eselectin Biomarker Activity (AID 2283077); conditions: primary human HUVEC with PBMC; actives raise or lower the signal
In short: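 Signal of E-selectin, detected by ELISA, served as the endpoint; cells were umbilical vein endothelium with PBMC, read 24 h after treatment. DMSO defined baseline, and both increases and decreases were fitted.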

Measured: AC50

Sequence of E-selectin (Homo sapiens) (P16581 whole entry, looked up): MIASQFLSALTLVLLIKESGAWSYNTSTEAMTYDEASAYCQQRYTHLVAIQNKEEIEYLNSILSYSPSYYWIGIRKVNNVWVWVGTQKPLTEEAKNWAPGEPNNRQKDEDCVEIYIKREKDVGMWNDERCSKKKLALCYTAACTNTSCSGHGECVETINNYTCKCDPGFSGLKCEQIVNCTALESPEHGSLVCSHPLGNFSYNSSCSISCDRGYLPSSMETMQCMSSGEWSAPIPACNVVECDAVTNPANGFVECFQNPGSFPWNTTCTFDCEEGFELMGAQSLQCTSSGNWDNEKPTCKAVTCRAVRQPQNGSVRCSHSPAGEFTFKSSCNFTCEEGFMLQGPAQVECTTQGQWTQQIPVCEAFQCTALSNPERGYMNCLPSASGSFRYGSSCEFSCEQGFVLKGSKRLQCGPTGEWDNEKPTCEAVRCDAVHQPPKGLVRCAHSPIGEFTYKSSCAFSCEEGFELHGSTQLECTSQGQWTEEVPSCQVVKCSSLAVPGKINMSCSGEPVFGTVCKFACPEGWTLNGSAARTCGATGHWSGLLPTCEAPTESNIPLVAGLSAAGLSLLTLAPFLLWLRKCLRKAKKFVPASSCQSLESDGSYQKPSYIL

N#Cc1cc(Br)c(O)c(Br)c1
active: [7] 9.86 µM | [9] 3.97 µM
not listed: [10]
inactive: all other assays above

CCNc1nc(Cl)nc(NCC)n1
not listed: [10]
inactive: all other assays above

COc1cnc(OC)n2nc(NS(=O)(=O)c3c(OCC(F)F)cccc3C(F)(F)F)nc12
inactive: [1] | [2] | [3] | [4] | [5] | [6] | [10] | [8] | [9]
active: [6] 29.6 µM | [8] 0.0793 µM

COP(N)(=O)SC (centres undefined)
inactive: all assays above

C=CCC1=C(C)[C@@H](OC(=O)[C@@H]2[C@@H](C=C(C)C)C2(C)C)CC1=O
active: [5] 32.6 µM | [7] 29.2 µM | [10] 32.4 µM | [8] 26.3 µM | [9] 36.2 µM
inactive: all other assays above

CON(C)C(=O)Nc1ccc(Cl)c(Cl)c1
not listed: [7]
inactive: all other assays above

COc1nc(C)nc(NC(=O)NS(=O)(=O)c2ccccc2CCC(F)(F)F)n1
inactive: [1] | [2] | [3] | [4] | [5] | [6] | [7] | [10] | [8] | [9]
active: [5] 23.7 µM

Cc1ccc(-c2c(Cl)nc(C#N)n2S(=O)(=O)N(C)C)cc1
active: [5] 6.7 µM | [7] 14.9 µM | [10] 39.2 µM | [8] 27.6 µM | [9] 26 µM
inactive: [1] | [2] | [3] | [4] | [6]

C=CCC1=C(C)C(OC(=O)C2C(C=C(C)C)C2(C)C)CC1=O (centres undefined)
active: [1] 34.3 µM and 38.6 µM | [2] 31.1 µM and 32.9 µM and 26.7 µM | [3] 26.6 µM and 33.3 µM and 21 µM | [4] 33.6 µM and 36.4 µM and 28.4 µM | [5] 33.6 µM [middle of 4 runs] | [6] 33.8 µM and 33.3 µM | [8] 32 µM [middle of 4 runs] | [9] 33.1 µM [middle of 4 runs]
inactive: [1] | [2] | [3] | [4] | [6]

COC(=O)C(C)Oc1ccc(Oc2ccc(Cl)cc2Cl)cc1 (centres undefined)
active: [1] 5.15 µM | [5] 20 µM | [6] 21.1 µM and 31.6 µM | [7] 29.2 µM and 34.7 µM
inactive: [1] | [2] | [3] | [4] | [5] | [6] | [7] | [8] | [9]

CC(C)(C)c1ccc(CSc2cnn(C(C)(C)C)c(=O)c2Cl)cc1
active: [1] 6.93 µM | [2] 22.9 µM | [4] 20 µM | [5] 18.6 µM | [6] 4.28 µM | [7] 8.25 µM | [8] 3.16 µM | [9] 7.73 µM
inactive: [3]

CO/C=C(/C(=O)OC)c1ccccc1Oc1cc(Oc2ccccc2C#N)ncn1
inactive: [1] | [2] | [3] | [4] | [5] | [6]
active: [5] 2.7 µM

Cc1cc(Cl)ccc1OCC(=O)O
not listed: [10]
inactive: all other assays above

COc1nc(C)nc(NC(=O)NS(=O)(=O)c2ccccc2Cl)n1
active: [2] 31.6 µM
inactive: [1] | [2] | [3] | [4] | [5] | [6] | [10] | [8] | [9]

OC(c1ccc(Cl)cc1)(c1cncnc1)c1ccccc1Cl (centres undefined)
active: [7] 15.8 µM | [9] 23.2 µM
not listed: [10]
inactive: all other assays above

CCCCNC(=O)OCC#CI
active: [1] 30.1 µM and 20 µM | [2] 32.5 µM and 20.4 µM | [3] 30.1 µM and 14.9 µM | [4] 32.8 µM and 20 µM | [5] 29.4 µM and 13.7 µM | [6] 29.6 µM and 15.1 µM | [7] 13.6 µM and 9.3 µM | [10] 31.3 µM and 29.8 µM | [8] 19 µM and 16.3 µM | [9] 26.7 µM
